Rows were chosen to be rich in hits. Some 0.69% of all compounds tested hit in one or more screens of this group.
PfHsp90 yeast 2: reduces growth (ATP signal) of yeast expressing P. falciparum Hsp90; S. cerevisiae expressing PfHsp90, BacTiter-Glo ATP, 48 h; yeast lacking PDR1 and PDR3 efflux regulators; inhibition, % at 9.4 µM; 310,000 compounds, 0.32% hits; AID 504621;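 active = every replicate shows inhibition above about 80%, whatever the replicate mean, limit read from the data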;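 also: 0% = DMSO neutral controls and 100% = 20 µM radicicol positive controls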
E coli growth-1: reduces bacterial viability in AddAB counter-screen. AID 449728. E. coli V3065 growth, OD600 absorbance, 18 h. inhibition, % at 11.9 µM. 330,000 compounds, 0.27% hits;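 active = inhibition above the campaign's mean inhibition across all tested compounds plus 3 SD, cut at about 9.9% in these data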;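 also: uninfected addAB+ strain grown without phage in ampicillin broth; 0% = DMSO wells and 100% = ciprofloxacin 0.95 µg/ml wells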
AddAB inh: less growth of phage-infected E. coli with AddAB; AID 435030; 330,000 compounds, 0.29% hits; E. coli expressing H. pylori AddAB, absorbance growth; inhibition, % at 11.9 µM; in the data active = inhibition above about 12%;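 also: 0% = vehicle wells of infected cells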
Tat export inh: E. coli Tat transport inhibition; inhibition, % at 10 µM; 340,000 compounds, 0.036% hits; E. coli MC4100 TorA-mCherry Tat export, fluorescence;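 active = mean replicate inhibition at least 50% and at least half of replicates individually reaching 50%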;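 also: exported cargo escapes ClpAP degradation while cytoplasmic cargo is degraded and loses fluorescence; 0% = median of neutral control wells and 100% = median of NaSCN control wells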
phage Ecoli inh: E. coli growth loss with phage present; growth absorbance; inhibition, % at 11.9 µM; 360,000 compounds, 0.26% hits; in the data active = inhibition above about 11%
E coli growth-2: E. coli growth inhibition. Escherichia coli growth, OD600, 23 h; stronger effect = lower value. OD600 absorbance (no concentration beside the values). 330,000 compounds, 0.21% hits. AID 1053175;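 active = OD600 absorbance below the run mean of sample wells minus 3.6 SD, in any replicate, cut at about 0.56 in these data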
* marks the source's active call; other numbers are inactive results; . = no result shown.

SMILES	PfHsp90 yeast 2	E coli growth-1	AddAB inh	Tat export inh	phage Ecoli inh	E coli growth-2
CC(C)(C)C(=O)NC(=S)NNC(=O)c1ccc(-c2ccccc2)cc1	104*	0	3	-8	.	0.68
C=CCNC(=S)N1CCC(C(=O)c2ccc(OC)cc2)CC1	-18	-1	3	6	2	0.7
CCCCNc1c(-c2ccc(SC(C)CC)cc2)nc2cnccn12 (configuration not stated)	107*	0	2	23	.	.
COCC1=C(C(=O)OC(C)OC(=O)OC(C)C)N2C(=O)[C@@H](NC(=O)/C(=N\OC)c3csc(N)n3)[C@H]2SC1 (some centres not stated)	17	2	-1	-4	7	.
CN(C)/C=C/C(=O)c1ccc2noc(-c3ccccc3)c2c1	106*	-2	-1	-2	2	0.7
Cc1cc(C(C#N)c2ccc(Cl)cc2)c(Cl)cc1NC(=O)c1cc(I)cc(I)c1O (configuration not stated)	-27	11*	8	-9	5	.
Cc1ccc2nsnc2c1NS(=O)(=O)c1c(C)ccc2nsnc12	-6	1	2	13	4	0.67
CCCCCCCCCCCCCCCCn1cc[n+](CC(C)=O)c1	105*	.	.	32	.	0.064*
COc1ccc(C(=O)OCC(=O)c2ccc(CNC(C)=O)s2)cc1	0	1	-1	3	-1	0.63
COC(=O)C1(CO)NC(c2ccc(C)cc2)C2C(=O)N(c3ccccc3)C(=O)C21 (configuration not stated)	4	4	-1	2	3	0.7
CCc1nnc(NN=Cc2ccc(OC(C)=O)c(OC)c2)n1N	.	.	.	.	.	0.66
Cc1c(Cl)c([N+](=O)[O-])nn1Cc1ccc(C(=O)Nc2ccc(Cl)cn2)o1	-34	0	1	-7	2	0.69
O=C1CCCC2=C1C(c1ccc(Cl)cc1)C1C(=O)c3ccccc3C1=N2 (configuration not stated)	-21	-3	1	-1	0	0.66
CC(C)C1Nc2c(O)cc(Cl)c([N+](=O)[O-])c2C2C=CCC21 (configuration not stated)	110*	.	.	-12	7	0.66
C[C@H]1COc2c(C3(N)CC3)c(F)cc3c(=O)c(C(=O)O)cn1c23	.	102*	100*	.	.	.
O=[N+]([O-])c1cc(C(F)(F)F)ccc1NCCNC(=S)Nc1ccc(Cl)cc1	-23	10*	9	12	7	0.61
CCOc1ccc(Nc2nc(NCC3CCCO3)c3ccccc3n2)cc1 (configuration not stated)	-23	3	0	-38	6	0.49*
CC(C)c1ccc(C=NNC(=O)c2cccc(S(=O)(=O)N3CCOCC3)c2)cc1	.	.	.	.	.	0.71
COc1ccc(C(=O)/C=C2\C(=O)Nc3ccc(Br)cc32)cc1	144*	.	.	-3	2	.
Cc1ccc(C(=O)NC(=Cc2ccco2)C(=O)NCCc2c[nH]c3ccccc23)cc1C	.	.	.	.	.	0.68
Cc1sc(NC(=O)c2ccco2)c(C(c2cccnc2)N2CCC(C)CC2)c1C (configuration not stated)	92*	-1	0	23	3	0.73
CCCOc1ccc(C(=O)NNC(=S)NC(C)=O)cc1	17	-7	4	-19	7	0.27*
COC1C=CO[C@@]2(C)Oc3c(C)c(O)c4c(O)c(c(C=NN5CCN(C6CCCC6)CC5)c(O)c4c3C2=O)NC(=O)C(C)=CC=CC(C)C(O)C(C)C(O)C(C)C(OC(C)=O)C1C (some centres not stated)	.	.	.	.	.	0.07*
COc1ccc(N2C(=O)C3CCCN3C2c2cccc(Br)c2)cc1 (configuration not stated)	.	-2	3	1	1	0.78
CNC(=O)N(O)C1N(N=Cc2c(F)cccc2Cl)C(=S)SC1(C)C (configuration not stated)	.	.	.	.	.	0.65
SMILES	PfHsp90 yeast 2	E coli growth-1	AddAB inh	Tat export inh	phage Ecoli inh	E coli growth-2
Cc1ccc(/C=[N+](\[O-])c2ccc(N(C)C)cc2)c2nsnc12	109*	.	.	-9	6	0.64
CCC(C)C(N)C1=NC(C(=O)N[C@@H](CC(C)C)C(=O)N[C@H](CCC(=O)[O-])C(=O)N[C@H](C(=O)N[C@H]2CCCCNC(=O)[C@H](CC(N)=O)NC(=O)[C@@H](CC(=O)[O-])NC(=O)[C@H](Cc3cnc[nH]3)NC(=O)[C@@H](Cc3ccccc3)NC(=O)[C@H]([C@@H](C)CC)NC(=O)[C@@H](CCCN)NC2=O)[C@@H](C)CC)CS1.[Zn+2] (some centres not stated)	22	.	.	54*	.	.
CCOc1ccc(CN2C(=O)c3ccccc3C2C(=O)NC(C)CC)cc1OC (configuration not stated)	5	0	-1	4	3	0.65
CCOc1ccc(Nc2c3ccccc3nc3ccccc23)cc1	2	10	9	-8	5	0.52*
CC(C)Oc1cccc(C(=O)C2CCCN(C(=O)c3cncs3)C2)c1 (configuration not stated)	-9	0	3	-5	1	0.64
Cc1cccc(Nc2nc(N)c([N+](=O)[O-])c(N3CC(C)OC(C)C3)n2)c1 (configuration not stated)	-2	-2	-1	13	-1	0.64
COc1cc(C=NNC(=O)CNC(=O)c2ccccc2)ccc1OC(=O)c1cccs1	.	.	.	.	.	0.66
O=C(CCCC(=O)Nc1cccc(Br)c1)NN=Cc1cc([N+](=O)[O-])ccc1O	.	.	.	.	.	0.67
Nc1ccccc1C#CC(=O)c1ccccc1	114*	-2	0	-6	2	.
NC(C(=O)NC1C(=O)N2C(C(=O)O)=C(Cl)CSC12)c1ccccc1 (configuration not stated)	.	.	.	.	.	0.06*
CCC(CC)C(=O)Nc1cccc(C(C)=NNC(=O)c2ccccc2Cl)c1	.	.	.	.	.	0.7
CC(=NNC(=O)Cc1cccn1C)c1ccccc1	.	.	.	.	.	0.72
Clc1cc2cccnc2c2ncccc12	3	-5	-4	-6	-1	0.53*
Oc1ccc(C=NNc2nncc(-c3ccccc3)n2)cc1	.	.	.	.	.	0.67
O=C(O)c1ccccc1O	-17	1	3	11	4	0.7
Cc1ccc2c(c1)COc1c3ccc(C(=O)NC(CO)C(C)C)cc3nn1-2 (configuration not stated)	.	.	.	.	.	0.69
Nc1nc(Nc2cccc(F)c2)nc2ccccc12	36	1	2	7	6	0.47*
CC(=O)NCc1ccc(C(=O)CCl)cc1	13	0	0	-20	0	0.51*
O=C(Nc1ccccc1)Nc1ccc2nnsc2c1	-9	6	8	-5	9	0.4*
Cc1ccc(C(=O)O)cc1N=Cc1cc(Br)cc(Br)c1O	107*	0	1	-8	.	0.68
O=[N+]([O-])c1nn(-c2ccc3c(c2)OCCO3)n(O)c1=NC1CCN(Cc2ccccc2)CC1	.	5	3	4	5	0.65
COC(=O)NN=Cc1cc(C)n(-c2ccc(Br)cc2)c1C	.	.	.	.	.	0.69
CC(=NOCC(=O)OCC(=O)N(Cc1ccccc1)C(C)(C)C)c1ccc2c(c1)OCO2	.	.	.	.	.	0.68
S=c1[nH]nc(-c2ccccc2)n1N=C/C=C/c1ccco1	.	.	.	.	.	0.69
CCOc1ccc(NS(=O)(=O)c2ccc(C(=O)NNC(=O)c3ccccc3O)cc2)cc1	24	0	6	-11	4	0.52*
SMILES	PfHsp90 yeast 2	E coli growth-1	AddAB inh	Tat export inh	phage Ecoli inh	E coli growth-2
CCn1cc(C(=O)OCC(=O)Nc2c(C)cccc2C)c(=O)c2ccc(C)nc21	-5	4	3	-1	4	0.49*
CCC(C)C1CN(C(C)CN2CCCC2CN2C(N)=NCC2Cc2ccccc2)C(=N)N1CCCC1CCCC1 (configuration not stated)	.	.	.	.	.	0.62
COc1ccc(CN(CCN(C)C)c2ccccn2)cc1	-19	0	-2	-5	4	0.67
Cc1cc(O)c(C(=O)/C=C/c2cccc([N+](=O)[O-])c2)c(=O)o1	-6	-1	2	-3	2	.
COc1ccc(SN=C2C(C)=CC(=O)C=C2C)cc1	91*	-1	4	19	7	0.71
CC(C)CCOc1cccc(OCC(=O)Nc2ccncc2)c1	103*	0	1	3	2	0.66
CC(=O)N(C)c1ccc(OCC(O)Cn2c3ccc(Cl)cc3c3cc(Cl)ccc32)cc1 (configuration not stated)	98*	-2	-1	-1	0	0.75
COC(=O)C1=C(C)N(Cc2ccccc2)C(=NCCCCO)NC1c1cccc(C(F)(F)F)c1 (configuration not stated)	.	.	.	.	.	0.66
